Screens deposited in PubChem by National Center for Advancing Translational Sciences (NCATS).
Sm TGR inh – inhibitors of Schistosoma mansoni thioredoxin glutathione reductase. Q962Y6. purified TGR, DTNB reduction, TNB absorbance 405 nm. Potency, µM (top dose mostly 114 µM), without a hit: at the top dose activity change, negative = inhibition, most hits filed as inhibitors. actives 3% (n = 360,000); also: potency is read from the fitted curve at half-maximal effect; % is scaled to controls: 0 for no effect and ±100 for the full control effect; nearly all actives have a fitted effect of over 60% in size
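Kinetic colorimetric format: TGR-catalysed, NADPH-driven DTNB reduction monitored via TNB absorbance. Enzyme dispensed at 20 nM; compound exposure 15 min at room temperature before reaction start.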
Pf growth 48h – inhibits P. falciparum growth in the first generation, 48 h; Potency, µM (doses to about 28.7 µM), without a hit: at the highest dose activity change, negative = inhibition, hits mostly inhibitors; P. falciparum luciferase growth in erythrocytes, 48 h; AID 504832; actives 5.9% (n = 310,000); also: potency is read from the fitted curve at half-maximal effect; % is scaled to controls: 0 for no effect and ±100 for the full control effect
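Compounds are pin-transferred into medium, infected erythrocytes (2% hematocrit, 0.1% parasitemia final) are added, and plates sit one parasite generation at 37 C in 5% CO2. Detection reagent is then added and luminescence measured.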
HCMV antiviral – blocks human cytomegalovirus replication; actives 4.5% (n = 410,000); HFF cells, HCMV-luciferase reporter, 72 h; stronger effect = lower value; AID 1259415; activity change, negative = inhibition, % at 57.5 µM; in the data active = activity change below about -60%; inconclusive = no clear call, values can overlap the other calls; inactive = above about -39%; also: % is scaled to controls: 0 for no effect and ±100 for the full control effect
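Inhibition of viral replication was scored as loss of reporter luminescence in HFFs infected with HCMV-luciferase (MOI 1 PFU/cell) for 72 h; compounds tested at 2 doses, normalized to buffer and Salinomycin controls.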
SARS PLP yeast – SARS-CoV PLP inhibition in yeast; actives 0.19% (n = 330,000); Potency, µM (series often up to 32.9 µM), for the others: at the highest dose activity, positive = growth rescue, hits mostly activators; S. cerevisiae expressing SARS-CoV PLpro, growth rescue; calls by dose curve; also: potency is read from the fitted curve at half-maximal effect; 0% is about no effect; nearly all actives have a fitted effect of over 55% in size
Pf growth 96h – P. falciparum growth inhibition at 96 hours; actives 6.9% (n = 320,000); Potency, µM (series often up to 28.7 µM), for inactives: at the top dose activity change, negative = inhibition, actives largely listed as inhibitors; P. falciparum luciferase reporter growth, 96 h; also: potency is read from the fitted curve at half-maximal effect; % is scaled to controls: 0 for no effect and ±100 for the full control effect
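Erythrocytes infected with luciferase-expressing P. falciparum were dispensed at 2% hematocrit and 0.05% parasitemia (final), then incubated with compounds 96 hours at 37 C in 5% CO2. Luminescence after detection reagent addition reported growth.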
HCV inhibitor – blocks hepatitis C virus. Potency, µM (highest dose often 41.8 µM), without a hit: top-dose activity change, negative = inhibition, usual class: inhibitors. Huh7.5.1 HCVcc-Cre infection, luciferase reporter, 44 h. actives 3.4% (n = 340,000). AID 651820; also: potency is read from the fitted curve at half-maximal effect; % is scaled to controls: 0 for no effect and ±100 for the full control effect
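Luciferase read-out (15 sec integration) after a 15 min room-temperature substrate step quantifies HCVcc-Cre infection. Cells, 1,000 per well, had compound added 4 h post-plating, then virus at ~0.5 moi, and were cultured 44 h.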
* hit, by the source's call; ? = inconclusive; · = no result given; ! = a repeat was not active; [ ] = another dose, or the depositor's remark. Only some compounds are listed: those with a hit (about 15% of all), similar ones and a draw of the others. Unless noted, calls follow the shape of the dose curve; as a rule, active = well fitted curve in the direction sought with a large enough effect; inconclusive = small, poorly fitted or top-dose-only effect, or another doubt; inactive = no such curve, though single readings can be large; an effect the other way counts as inactive or inconclusive.

SMILES	Sm TGR inh	Pf growth 48h	HCMV antiviral	SARS PLP yeast	Pf growth 96h	HCV inhibitor
COc1cccc(/C=C2\SC(=S)N(CC(=O)N(C)C3CCS(=O)(=O)C3)C2=O)c1 (stereo unspecified)	-10%	-7%	-11	-2%	4%	10%
c1csc(-c2noc(CN3CCc4sccc4C3)n2)c1	-1%	37%	24	0%	0%	11%
O=C(c1ccccc1)c1ccc(OCC(O)CN2CCN(S(=O)(=O)N3CCCCC3)CC2)cc1 (stereo unspecified)	8%	·	-67*	8%	5.2µM*	?
Cc1ccc(NC(=O)c2cccs2)cc1NC(=O)c1ccccc1Cl	3%	4%[0.00184 µM]	-12	-3%	11%	-13%
O=C(O)c1cc(N2C(=O)C3CC=CCC3C2=O)ccc1NCc1cccnc1 (stereo unspecified)	84%	·	27	5%	19%	13%
Cn1c(-c2ccc(Br)o2)nc2cc(Br)ccc21	13µM*	322%	-8	-2%	298%	-28%
c1ccc(-c2nn3c(-c4ccccc4)nnc3s2)cc1	0%	8%	-28	5%	-11%	15%
CCN1CCC(O)(C(C(=O)O)c2ccccc2)CC1 (stereo unspecified)	·	·	-16	·	·	-13%
Cc1sc2nc(SCC(=O)NCCO)n(C)c(=O)c2c1C	-1%	7%	-20	-7%	9.3µM*	-2%
Cc1ccc2nc(SCC(=O)Nc3cc([N+](=O)[O-])ccc3F)[nH]c2c1	-18%	-1%	-91*	-7%	-28%	?
Fc1cccc(CN2CCN(Cc3nc(-c4cnccn4)no3)CC2)c1	·	6%	-10	-1%	19%	9%
Cc1nc(-c2ccc(C(=O)Nc3ccc(F)cc3)cc2)cs1	0%	31%	?	0%	1%	?
CCn1c(=O)cc(SCC(=O)N2CCN(c3ccccc3F)CC2)c2ccccc21	10%	?	136	-6%	-4%	14µM*
O=C(NCc1ccccc1)/C(=C/c1ccco1)NC(=O)c1ccco1	1%	?	-4	-3%	-2%	4%
CCOC(=O)c1cnc(-n2nc(C)cc2C)nc1NCc1ccc2c(c1)OCO2	1%	4.7µM*	40	-15%	·	?
COc1ccc(F)cc1S(=O)(=O)NCC1CCCO1 (stereo unspecified)	5%	-11%	11	-1%	?	4%
COc1ccc2[nH]c(=O)c(CN(C(=O)C(C)C)c3ccccc3OC)cc2c1	0%	-39%	-16	4%	-23%	12%
CC(C)(C)NCc1cc(Cl)ccc1OCc1ccccc1F	65%	-17%[5.75 µM]	?	1%	8.3µM*	-24%
CC(O/N=C(\N)c1ccccc1)C(=O)Nc1cccc(C(F)(F)F)c1 (stereo unspecified)	·	·	-18	-3%	·	?
COCCNC(=O)c1cc(-c2ccccc2C)n(CC2CC(c3cccc([N+](=O)[O-])c3)=NO2)n1 (stereo unspecified)	·	·	18	-5%	·	?
Cc1ccc2nc(/C(C#N)=C/c3ccccc3C(=O)O)[nH]c2c1	-18%	2.1µM*	50	2%	?	12%
O=C(NC(=S)N1CCN(c2ccccn2)CC1)c1ccccc1	-11%	13%	-20	-5%	2%	10%
Cn1ncc2c(Nc3ccc(O)cc3)nc(Cl)nc21	-9%	48%	-8	1%	82%	-12%
Cc1ccc(-c2nc3sc(CCNS(=O)(=O)c4cc(F)ccc4F)c(C)n3n2)cc1	5%	·	?	·	·	·
Cc1nnc2c(SC(C)C)nc3ccccc3n12	7%	-28%	-82*	6%	347%	?
SMILES	Sm TGR inh	Pf growth 48h	HCMV antiviral	SARS PLP yeast	Pf growth 96h	HCV inhibitor
Cc1[nH]c2ccccc2c1C(=O)C(=O)N1c2ccccc2CC1C (stereo unspecified)	?	6.6µM*	-62*	0%	12µM*	?
O=C(CCc1ccccc1)Nc1cc(Cl)ccc1O	-17%	10µM*	-28	-17%	?	?
Cc1c(C(C)NC(=O)c2cc(COc3cccc4cnccc34)on2)cnn1C (stereo unspecified)	4%	2%	-86*	-4%	8.3µM*	7.1µM*
CCCCCNC(=O)c1ccc(NS(=O)(=O)c2ccc3[nH]c(=O)[nH]c3c2)cc1	25µM*	?	-95*	?	?	3%
CN(CC(=O)Nc1ccccc1Cl)C1CCS(=O)(=O)C1 (stereo unspecified)	4%	2%	11	-1%	4%	13%
COc1ccc(OC)c(S(=O)(=O)NCC(c2cccs2)S(=O)(=O)c2ccc(F)cc2)c1 (stereo unspecified)	0.32µM*	·	?	·	·	·
Cc1noc(C)c1S(=O)(=O)NCC(=O)O	5%	12%	-27	5%	?	38%
NC1=NC[C@H](Cc2ccc(O)cc2)N1CCc1cccc2ccccc12	1%	3.3µM*	?	-2%	1µM*	-2%
O=C(c1ccc(C(F)(F)F)cc1)N1CCC(=O)N(C(COCc2ccccc2)Cc2ccccc2)CC1 (stereo unspecified)	-5%	?	-6	-11%	8.3µM*	1%[8.37 µM]
CN(Cc1ccccc1)C(C(=O)NC1CCCCC1)c1ccc(Cl)cc1 (stereo unspecified)	8%	·	-1	·	·	·
CCN(C(=O)C(C)Sc1ccc(S(=O)(=O)N2CCN(C)CC2)cn1)c1ccccc1 (stereo unspecified)	?	?	-8	-3%	12µM*	-3%
O=C1NCCCC2c3cc(O)c4ccccc4c3OC12N1CCCCC1 (stereo unspecified)	2µM*	8.3µM*	?	0%	20%	·
CCCN(CCC)CCNc1c(NC2CCN(C(=O)OCC)CC2)c(=O)c1=O	2%	·	-5	-8%	?	5%
O=C(O)CCCC/C=C(\c1ccccc1)c1cccnc1	·	-14%	·	·	1.7µM*	·
COc1ccc([N+](=O)[O-])cc1NCc1ccccc1	-1%	18%	-33	?	3.3µM*	6.3µM*
O=C(CSc1ncnc2c1oc1ccccc12)Nc1nc2ccccc2s1	-3%	?	43	-2%	1%	7%
c1ccc(COC2CCCN(Cc3nc(Cc4ccccc4)no3)C2)cc1 (stereo unspecified)	6%	?	?	0%	14%	-1%
Cc1ccc(NC(=O)C2CCCN(S(=O)(=O)c3c(C)n[nH]c3C)C2)c(C)c1 (stereo unspecified)	9%	·	11	·	·	·
COc1ccc(CC(=O)N(Cc2ccccc2)c2ccc(C)cc2)cc1S(=O)(=O)N1CCOCC1	-11%	?	?	2%	13µM*	-10%
COc1ccc(NC(=O)N2CCN(c3nc(-c4cccc(OC)c4)cs3)CC2)cc1	-2%	10µM*	-91*	-31%	?	6.3µM*
CC(C)(C)NC(=O)C(c1ccc(O)cc1)N(C(=O)CCC(=O)Nc1nccs1)c1ccc(F)cc1 (stereo unspecified)	9%	?	-13	-1%	10µM*	12%
Cc1ccc(C)c(N2CCN(S(=O)(=O)c3cc(C(=O)Nc4ccc(Oc5ccccc5)cc4)ccc3F)CC2)c1	1%	·	-65*	·	·	·
C[C@H]1CN(S(=O)(=O)C(C)(C)C)[C@H](CCO)/C1=C\CCO	·	·	22	·	·	·
CCOC(=O)c1c(C)n(OCc2ccccc2)c2ccc3c(no[n+]3[O-])c12	-1%	-8%	-31	2%	·	7.1µM*
